Screening results as filed in PubChem.
Many of the other results were omitted from the sample, so hits are more common in it than they were.
D1 allo mod: allosteric modulators of human D1 dopamine receptor; 58,000 compounds, 5.9% hits; HEK293 D1, CRE-luciferase, dopamine EC30 potentiation; actives deviate in either direction; P21728; AID 641; B-score at 10 µM;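 active = luminescence count or its row- and column-corrected plate score outside the 99.7% band of the plate's sample wells, on either side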
hDAT+cocaine: changed human dopamine transporter uptake under cocaine IC80; LLC-PK1 hDAT cells, [14C]-dopamine uptake with cocaine IC80; actives deviate in either direction; 110,000 compounds, 1.3% hits; AID 449768; Q01959; B-score at 10 µM;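 active = Z score or B-score, a plate-position-corrected score, falls beyond the plate's 99.7% confidence bounds, in either direction; inactive = both scores lie inside the 99.7% bounds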;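 note: scored against the spread of the other compound wells on the same plate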
JNK3 blocker: blocks human JNK3 kinase activity | P53779 | purified JNK3 kinase activity, HTS | inhibition, % at 8 µM | 60,000 compounds, 0.61% hits; in the data active = inhibition above about 17%;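 note: 0% = DMSO and 100% = reference inhibitor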
Target sequence (P53779 whole entry, looked up): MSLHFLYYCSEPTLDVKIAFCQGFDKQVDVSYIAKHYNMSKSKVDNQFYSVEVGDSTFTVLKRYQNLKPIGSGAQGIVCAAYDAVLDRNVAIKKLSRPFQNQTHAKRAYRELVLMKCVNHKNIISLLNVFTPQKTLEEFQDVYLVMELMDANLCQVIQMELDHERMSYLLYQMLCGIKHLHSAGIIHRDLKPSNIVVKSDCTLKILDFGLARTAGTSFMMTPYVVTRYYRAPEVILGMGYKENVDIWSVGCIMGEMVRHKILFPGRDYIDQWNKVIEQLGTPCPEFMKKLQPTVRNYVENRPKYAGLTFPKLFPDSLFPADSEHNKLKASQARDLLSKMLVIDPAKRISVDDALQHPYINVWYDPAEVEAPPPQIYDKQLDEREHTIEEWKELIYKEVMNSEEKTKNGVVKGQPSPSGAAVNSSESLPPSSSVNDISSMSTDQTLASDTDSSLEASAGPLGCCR
ROCK2 blocker: inhibitors of human Rho kinase 2 | O75116 | 60,000 compounds, 0.35% hits | inhibition, % at 6 µM | AID 604 | purified ROCK2, Kinase-Glo ATP depletion luminescence;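 active = inhibition above the screen-wide mean inhibition plus 3 SD, cut at about 18% in these data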;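 note: plate controls were DMSO wells for no effect and Y-27632 control wells after no-enzyme background subtraction for full effect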
PKA kinase inh: blocks human protein kinase A activity. P17612. PKA Kemptide phosphorylation, Kinase-Glo ATP luminescence. inhibition, % at 6 µM. 65,000 compounds, 0.1% hits. AID 524;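 active = inhibition above the screen-wide mean inhibition plus 3 SD, cut at about 21% in these data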
Active calls of the source: *; . = not tested or not shown.

SMILES	D1 allo mod	hDAT+cocaine	JNK3 blocker	ROCK2 blocker	PKA kinase inh
COc1ccc(C(=O)NC(=S)N2CCC(C)CC2)cc1	.	-7.89*	.	.	.
CCN(CC)S(=O)(=O)c1ccc(N=Nc2c(C)[nH]n(C(N)=S)c2=O)cc1	.	-2.96*	.	.	.
Nc1cc(C2CCCC2)nn1-c1ccccc1	0.0206	0.158	.	.	1.4
Cc1csc(NC(C)c2nc3cc(C(F)(F)F)ccc3n2CCCO)n1 (configuration not stated)	.	-2.65*	.	.	.
Clc1ccc(NCc2nnc3n2CCCCC3)cc1	0.185	-0.626	-3.4	-4.4	-11.5
O=C(Nc1cccc(-c2cn3cccnc3n2)c1)c1ccco1	-4.04*	2.39	.	.	3.7
CS(=O)(=O)N1CCCC(c2nc(-c3ccc(S(=O)(=O)NCc4ccccc4)cc3)no2)C1 (configuration not stated)	-3.03*	-0.0207	.	.	1.6
Cc1cc2ncn(C(=O)c3c(-c4c(Cl)cccc4Cl)noc3C)c2cc1C	-0.982	0.15	0.9	6.0	-0.5
N#Cc1c(/N=C/c2ccco2)oc(-c2ccccc2)c1-c1ccccc1	0.753	.	5.2	-1.3	3.6
CCn1c(=S)sc2nc(C)sc21	13.1*	0.377	4.5	6.4	10.3
CC(C)N1CC(O)=C(c2nc3ccccc3c(=O)[nH]2)C1=N	.	1.27*	.	.	.
O=C(CN1CCCN(Cc2ccc(F)cc2Cl)C1=O)NCc1ccccc1	0.653	2.63*	2.5	1.7	2.2
CC1(C)S[C@@H]2C(C(=O)OCc3ccccc3)NC(=O)N2C1C(=O)OCc1ccccc1 (some centres not stated)	.	-0.283	.	.	.
CCO[C@H]1OC(C(=O)N2CCN(Cc3ccc4c(c3)OCO4)CC2)=C[C@@H](c2ccc(C(F)(F)F)cc2)[C@@H]1CCCO	.	-0.529	.	.	.
Cc1cccc(-n2ncc3c(N4CCCC4)ncnc32)c1	-7.31*	-0.871	1.0	6.9	7.7
O=C(NCc1cccnc1)C1c2ccccc2C(=O)N1C1CCCC1 (configuration not stated)	-0.189	0.00695	2.0	3.7	4.3
Cn1c(SCc2ccccn2)nnc1-c1ccncc1	.	-0.0968	-5.3	-0.5	3.5
O=c1c2cc(N3CCOCC3)ccc2[nH]c(=S)n1CCCN1CCN(c2ccccc2F)CC1	-6.73*	-0.322	.	.	-3.3
CCN(CC)c1ccc(NC(=O)c2ccccc2F)cc1	-5.03*	1.01	-15.4	-2.9	10.6
CCOC(=O)C1CCCN(c2c(Nc3cccc(C)c3)c(=O)c2=O)C1 (configuration not stated)	-0.0782	-0.934	2.5	5.2	10.7
O=C(Nc1ccc(Cl)c(Cl)c1)N1CCSC1c1ccco1 (configuration not stated)	-1.25	-2.07*	5.8	6.5	9.4
Cc1ccc(C)n1/N=C1/NC(=O)CS1	-0.0627	-3.08*	4.8	9.0	6.8
CCCCCCNc1c([N+](=O)[O-])cc(C)cc1[N+](=O)[O-]	.	1.17	.	.	.
COc1ccc(CCNC(=O)CSc2ccc(-c3ccccc3)nn2)cc1OC	.	2*	.	.	.
CC(C)Cn1c(N)c(C(=O)COC(=O)c2cc(-c3ccco3)nc3ccccc23)c(=O)n(C)c1=O	1.18	.	9.1	4.7	4.3
SMILES	D1 allo mod	hDAT+cocaine	JNK3 blocker	ROCK2 blocker	PKA kinase inh
CC1=NC(Nc2nc(C)c3ccccc3n2)=NC(C)(C)C1	-4.08*	0.29	1.6	1.5	4.4
COc1ccc(NC(=O)COn2nnc3ccc(Cl)cc32)cc1OC	-2.6*	0.601	-7.4	3.8	2.1
Cn1cccc1Cc1nnc(SCC(=O)Nc2ccc(F)cc2)n1-c1ccc(F)cc1	-0.0172	0.0673	4.1	-1.8	1.6
Cc1cccc(NC(=O)C23CCC(C)(C2Br)C3(C)C)c1 (configuration not stated)	.	-8.54*	.	.	.
O=c1ccc2c(o1)/C(=C/C=C(Cl)Cl)CCC2	1.87	-1.9	-7.9	1.4	5.9
CCN(CC)S(=O)(=O)c1ccc(Cl)c(C(=O)NC)c1	-5.2*	-1.15	3.0	5.0	7.8
COc1ccc(-c2cc(C(F)(F)F)nc(SCC(=O)Nc3cc(C)on3)n2)cc1OC	24.4*	-0.343	2.4	8.3	3.0
Cn1c(=O)[nH]c(=O)c2c1nc(N1CCCC1)n2CCSc1nc2ccccc2[nH]1	.	-0.145	.	.	.
CCOC(=O)/C(C#N)=C/Nc1ccccc1OC	.	-8.18*	.	.	.
O=C1CC(N2CCN(c3cccc(C(F)(F)F)c3)CC2)C(=O)N1c1ccccc1 (configuration not stated)	0.886	-1.17	-3.0	0.9	3.3
COc1ccc(CCNC(=O)C2CCN(c3ccc(N4CCOCC4)nn3)CC2)c(OC)c1	.	0.554	.	.	.
Cc1cc(Cl)cc(Br)c1OCCCN1C(=O)NC(C)(C)C1=O	.	0.442	.	.	.
CN1CCN(S(=O)(=O)c2ccc(Sc3nnc(-c4cccs4)n3-c3ccccc3)nc2)CC1	-4.06*	0.541	-1.5	5.1	7.0
COc1ccccc1NC(=O)CCn1c(=O)sc2ccccc21	0.197	0.0146	.	.	7.8
CCCCOC(=O)CSc1nnc(N)s1	-0.124	-2.4*	-2.7	3.0	8.4
Nc1nc2ccccc2n1C(=O)CCc1ccccc1	-0.841	-0.224	-1.9	146.2*	4.1
